Pf apPOL block: Pf-apPOL DNA polymerase inhibition | AID 1794808 | Recombinant Pf-apPOL, molecular beacon fluorescence, 1.5 h | 0.25% of 210,000 active | inhibition, % at 10 µM
mHTT CaM bind: disrupts binding of mutant huntingtin to calmodulin; P42858; inhibition, % at 15 µM; 3.6% of 190,000 active; AlphaScreen His-mHTT/GST-CaM binding, luminescence
Hits are given with their value; – = inactive; · = no result given; ! = not confirmed by another sample. Rows were chosen to be rich in hits. Some 3.6% of all compounds tested hit in one or more screens of this group. Cut-off read from the data, not from the text of the source: active = inhibition above about 50%; inactive = the rest.

SMILES	Pf apPOL block	mHTT CaM bind
Cc1ccc(NC(=O)N2CCC(c3nc4ccccc4[nH]3)CC2)cc1C	–	–
COc1ccc(OC)c(S(=O)(=O)n2nnc3ccccc32)c1	–	100.0
Cc1ccc(NC(=O)CN2CCCCC2c2nc(-c3cccc(F)c3)no2)cc1 (centres undefined)	–	–
Cc1ccc(N2CCN(S(=O)(=O)c3ccc(Cl)c(Cl)c3)CC2)nn1	–	–
COC(CNC(=O)c1cnn2c(C)c(Cc3cc(C)ccc3C)c(C)nc12)OC	–	61
CC(C)(C)CC(=O)Nc1cccc(F)c1	–	–
CCOc1cc2c(c([N+](=O)[O-])c1)NC(c1ccc(Br)cc1)C1CC=CC21 (centres undefined)	–	–
O=C(Cc1cccc(F)c1)N1CCC2(C1)C(=O)Nc1ccccc12 (centres undefined)	–	–
NC(=NNC(=O)Nc1ccc(Cl)cc1)c1ccc(C(F)(F)F)cn1	–	·
COc1cc(C(=O)Nc2nc(-c3ccccn3)cs2)cc(OC)c1OC	–	100
O=S(=O)(O)c1cccc2cccnc12	–	–
COCC(=O)N1CCCC2(C1)Nc1ccccc1NC2=NCc1ccccc1 (centres undefined)	–	51
COc1cccc(C2Oc3ccc(Cl)cc3C3CC(c4ccco4)=NN32)c1 (centres undefined)	–	–
O=C(CCSc1ccccc1)N1CC(c2nc(-c3cccc(Cl)c3)no2)C1	–	67
O=C1C(Nc2ccccc2)=CC(=NS(=O)(=O)c2cccs2)c2ccccc21	–	92.0
COc1cccc(CNCc2ccccc2C(F)(F)F)c1OC	–	–
O=C(O)C1CCc2ccccc21 (centres undefined)	–	–
N#CC1=C(N)OC2=C(CCCC2)C1c1ccc(F)cc1 (centres undefined)	–	–
CSc1ccc(C(Nc2ccccn2)c2ccc3cccnc3c2O)cc1 (centres undefined)	–	99.0
O=C1/C(=C/c2ccc(Br)o2)CC/C1=C\c1ccc(Br)o1	–	96
Cc1ccc2ccc(C(Nc3ccccn3)c3ccccc3Cl)c(O)c2n1 (centres undefined)	–	64.0
CN(Cc1ccccc1)S(=O)(=O)c1ccc(C(=O)Nc2nc(-c3ccccn3)cs2)cc1	–	–
Cc1ccc([C@H]2C[C@H](n3cc(C4CC4)nn3)[C@@H](O)CN2CC2CCCCC2)cc1	–	–
Cc1ccc(C)c(S(=O)(=O)N2CCN(C)CC2)c1	–	–
CC(=O)NCC(=O)N1CCCC2(C1)Nc1ccccc1NC2=NCc1ccccc1 (centres undefined)	–	–
SMILES	Pf apPOL block	mHTT CaM bind
CC1=NN(c2ccccc2)C(=O)/C1=C/c1ccccc1F	–	–
CCCN1CCN(C(=O)c2noc3c2CCCCC3)CC1	–	–
Cc1ccc(-n2nc3c(c2NC(=O)CC(C)C)CSC3)c(C)c1	–	–
CC(=O)N1CCCC1c1nc2cc(-c3ccc(N(C)C)cc3)ccc2o1 (centres undefined)	–	86
CC(=O)Nc1ccc(Nc2nc(-c3ccccn3)cs2)cc1	–	92.0
CCCN1CCc2nc(SCc3ccccc3Cl)[nH]c(=O)c2C1	–	–
COc1cccc2c1OC(C)(C)N1N=C(c3cccs3)CC21 (centres undefined)	–	61
Cc1cccc(NCC(O)Cn2c(C)c(C)c3ccccc32)c1 (centres undefined)	–	91.0
Cc1cc(C)c(S(=O)(=O)N=C2C=CC(=O)c3ccccc32)cc1C	–	98
N#Cc1nc(COc2ccccc2Cl)oc1NCCCn1ccnc1	–	100
N#CC1=C(N)SC(N)=C(C#N)C1c1cccs1	–	62.7!
CCCN1C(=O)Cc2ccccc2C1C(=O)NCc1ccco1 (centres undefined)	–	–
CC1(C)OC(=O)C(=CNc2ccccc2[N+](=O)[O-])C(=O)O1	–	–
O=C1CSC(c2ccccc2F)N1c1ccc(Cl)c(Cl)c1 (centres undefined)	–	–
COc1ccccc1-c1coc2cc(OC(=O)c3ccc([N+](=O)[O-])cc3)ccc2c1=O	–	–
O=C1c2ccccc2NC(/C=C/c2ccccc2)N1c1ccccc1 (centres undefined)	–	–
O=C(Nc1ccc(Br)cc1)c1cnn2c1NC(C1CC1)CC2C(F)F (centres undefined)	–	–
Cn1ncc(N2CCCC(C(=O)NC3CCCCCC3)C2)cc1=O (centres undefined)	–	–
c1cc(CN2CCCC(c3n[nH]c(C4CC4)n3)C2)ccn1 (centres undefined)	–	–
C=CCNC(=O)C1Cc2ccccc2N2CCN(c3cc(Cl)ccc3OC)CC12 (centres undefined)	–	54.9
CCOc1ccccc1NC(=O)CSc1nnc(NC(=O)c2snnc2C)s1	–	–
O=C(CCC1CCN(c2cc(NC3CC3)ncn2)CC1)NCc1ccc(F)c(Cl)c1	–	–
N#C/C(=C\c1ccc(O)c(Br)c1)c1nc(-c2cccc([N+](=O)[O-])c2)cs1	–	–
CN(C)C=CC=C1CCCC1=O	89	·
COc1ccccc1C1C=C(c2ccc(I)cc2)Nc2ncnn21 (centres undefined)	–	–
SMILES	Pf apPOL block	mHTT CaM bind
CCc1ccc(S(=O)(=O)Nc2ccccc2OC)cc1	–	–
O=C(NCC1CCN(c2cc(-c3ccncc3)[nH]n2)CC1)c1ccc(F)cc1	–	–
CCOc1ccc(N2COc3ccc(F)cc3C2)cc1	–	59
O=C(Nc1ccccc1Br)N1CCn2cccc2C1Cc1ccccc1 (centres undefined)	–	51.7
COc1ccc(CNc2ccccc2SC)cc1Br	–	–
CCCCCCN1C[C@@H](O)[C@H](n2cc(C3CC3)nn2)C[C@@H]1c1ccccc1	–	–
N#Cc1ccc(NC(=O)CSc2nc3ccccc3o2)cc1	–	–
CCN1CCCC1CNC(=O)C1(O)c2ccccc2NC(=O)N1c1ccc(C)c(C)c1 (centres undefined)	–	–
Cc1ccc(CNC(=O)c2ccc(CN3C(=O)C4CCCN4C(=O)c4ccccc43)cc2)o1 (centres undefined)	–	–
O=C(COc1ccccc1[N+](=O)[O-])Nc1cccc(C(F)(F)F)c1	–	–
CC(C)(C)N=C1Nc2ccccc2NC12CCCN(S(=O)(=O)c1cccc(C#N)c1)C2 (centres undefined)	–	–
O=C1C(Nc2cc(F)cc(F)c2)=C(N2CCOCC2)C(=O)c2ccccc21	–	–
COc1cc(O)c(C(CCN2CCN(c3ccccc3)CC2)c2ccc(N(C)C)cc2)c(OC)c1 (centres undefined)	–	97
Cc1ccc(S(=O)(=O)N2CCC(CCNC(=O)Nc3ccccc3)CC2)cc1	–	52.6
Cc1cccc(Nc2c(-c3nc(C)no3)cnc3nc(C)ccc23)c1	–	–
Oc1ccc2ccccc2c1Sc1c(O)ccc2ccccc12	·	59.3
CCOc1cccc(C(Nc2ccccn2)c2ccc3ccc(C)nc3c2O)c1O (centres undefined)	–	67.0
Cc1[nH]c(C(=O)N2CCC(CC(=O)NCCc3c[nH]c4ccccc34)CC2)c(C)c1C	–	89.8
COc1ccc(C)cc1N(CC(=O)N1CCN(c2ccccc2F)CC1)S(C)(=O)=O	–	–
Cc1ccc(C(C)NC(=O)c2ccc(-c3cccnc3)nc2)c(C)c1 (centres undefined)	–	–
CCC(C)NC(=O)CSc1nc2ccsc2c(=O)n1-c1ccc(Br)cc1 (centres undefined)	–	–
O=C(Nc1ccc2c(c1)OCCO2)C1CCCN(Cc2nc(-c3ccncc3)no2)C1 (centres undefined)	–	–

From PubChem BioAssay
